This note sets out measurements from PubChem BioAssay (NCI).

This is part of a sample that, as a whole, favours compounds with a hit. Of some 83,000 tested, about 20% had one in any assay.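 Percent growth is the endpoint: 0 to 100 indicates growth inhibition (40 means 60% inhibition), 0 means no net growth, and negative values indicate cell death.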 Unmarked numbers belong to inactive results. The source made the active and inactive calls. The calls were made as follows: active = growth percent below 10; inactive = the rest.

Common to all, as to experiment: NCI-60 one-dose screen, 48 h (100 = growth as untreated, 0 = no growth, -100 = all killed)
Common to all, as to conditions: 10 µM

Assay [1] concerns NCI-H23 lung.
The subject of assay [2] is NCI-H226 lung.
The subject of assay [3] is NCI-H322M lung.
Assay [4] deals with HOP-62 NSCLC.
Assay [5] relates to NCI-H460 lung.
Assay [6] concerns NCI-H522 lung.
In assay [7] the test system is A549/ATCC NSCLC.
The test system of assay [8] is 786-0 renal.
The test system of assay [9] is COLO 205 colon.
The test system of assay [10] is DU-145 prostate.
Assay [11] relates to K-562 leukemia.
The test system of assay [12] is MALME-3M melanoma.
Assay [13] concerns MDA-MB-231 breast.
Assay [14] deals with RXF 393 renal.
The test system of assay [15] is SF-268 CNS.
Assay [16] concerns SF-295 CNS.
Assay [17] concerns SF-539 CNS.
Assay [18] deals with UACC-257 melanoma.
In assay [19] the test system is M14 melanoma.
Assay [20] deals with HCT-15 colon.

In the case of `Fc1ccc2nc(-c3nc(-c4ccccc4)n4ccccc34)[nH]c2c1`, the growth in assay [1] is 57%; in assay [2], -11.9% (active); in assay [3] it was -9.9% (active); in assay [4], -76.2% (active); in assay [5], -57% (active); in assay [6], -41.2% (active). Also, the growth was -22.6% (active) in assay [7]; 0.317% (active) in assay [8]; 16.1% in assay [9]; -6.4% (active) in assay [10]; 8.58% (active) in assay [11]; -57.7% (active) in [12]. Moreover, the growth was -3.47% (active) in assay [13]; -25.7% (active) in [14]; -38.6% (active) in assay [15]; -28% (active) in [16]; 27.3% in assay [17]; -17.4% (active) in [18]. For the same molecule, the growth is 27.7% in assay [19] and 20.4% in [20].

Consider `COc1ccc(-c2nc(-c3nc4ccc(OC)cc4[nH]3)cc3c2[nH]c2ccccc23)cc1`, for which the growth in assay [1] is 55%; in assay [2], 65.3%; in assay [3] it was 48.2%; in assay [4], 53.9%; in assay [5], 2.46% (active); in assay [6] it was 45.2%. Also, the growth in assay [7] is 12.9%; in assay [8] it was 37.4%; in assay [9], 31.3%; in assay [10], 19.9%; in [11], 16.2%; in assay [12], 58.6%. Also, the growth in assay [13] was 59.5%; in [14], 43%; in [15], 48.8%; in assay [16], -13.1% (active); in assay [17], 51.6%; in assay [18], 70.5%. Besides, the growth in [19] was 34.7%; in [20], 28.7%.

Take `O=C(Nc1ccc(Cl)cc1)N1NC(c2ccc(Cl)cc2)C=C1c1ccccc1` (stereo not given): the growth in [1] was 104%; in assay [2], 109%; in assay [3], 90.8%; in assay [4], 93.4%; in assay [5], 105%; in assay [6], 98.4%. Also, the growth is 89.9% in assay [7]; 92.1% in assay [8]; 99.3% in [9]; 102% in [10]; 103% in assay [11]; 100% in [12]. For the same molecule, the growth in [13] was 106%; in assay [14], 102%; in assay [15], 103%; in assay [16] it was 105%; in assay [17] it was 112%; in assay [18] it was 99.7%. Also, the growth in assay [19] was 102%; in assay [20] it was 103%.

In the case of `CC(=O)N1N=C(c2ccc(Cl)cc2)CC1c1sc(Cl)nc1Cl` (stereo not given), the growth was 87.4% in [1]; 43.1% in [2]; 62.9% in [3]; 103% in assay [4]; 107% in assay [5]; 81% in [6]. Further, the growth in [7] is 78.5%; in [8] it was 84.7%; in assay [9], 108%; in assay [10], 74.7%; in [11], 66.1%; in assay [12] it was 94.8%. Also, the growth in assay [13] is 82.1%; in [14] it was 80.5%; in [15], 80.1%; in [16] it was 80.3%; in [17] it was 104%; in [18], 91.9%. In addition, the growth is 94.6% in assay [19] and 96.3% in [20].

On to `CCOCCOCCOCCOCCOCCOCCOCCOCCOCCO` (tested in a mixture with another compound), for which the growth is 7.79% (active) in assay [1]; 28.2% in assay [2]; 51.4% in assay [3]; 24.4% in [4]; 12.9% in assay [5]; -66.5% (active) in [6]. Besides, the growth in assay [7] was 14%; in assay [8], 39.3%; in [9] it was -89.7% (active); in assay [10] it was 28.1%; in assay [11] it was 4.03% (active); in assay [12] it was 0.836% (active). In addition, the growth in assay [13] is 10.5%; in [14], 37.3%; in assay [15], 21.8%; in assay [16], -29.2% (active); in [17], -10.1% (active); in assay [18], -7.19% (active). The growth in assay [19] is 10.8%; in assay [20] it was 22.1%.

Take `N#Cc1cccc(OCc2nc(N)nc(N)c2-c2ccc(Cl)c(Cl)c2)c1`: the growth in assay [1] was 32.9%; in assay [2], 46.7%; in assay [3] it was 24.7%; in [4], 35.9%; in assay [5] it was 11.5%; in [6], 8.77% (active). The growth in assay [7] is 7.65% (active); in assay [8], 19.4%; in assay [9], 34.1%; in assay [10], 25.3%; in assay [11], 14.6%; in assay [12] it was 33.6%. The growth in assay [13] is 51.4%; in assay [14] it was 43.7%; in [15], 28.4%; in [16], -7% (active); in assay [17], 22.6%; in assay [18], 11.1%. Further, the results for the growth in assay [19] and in assay [20] were 23.2% and 17.7%, respectively.

For `O=C1/C(=C\c2ccc(Cl)cc2)CN(C(=S)Nc2ccccc2)C/C1=C\c1ccc(Cl)cc1`, the growth in assay [1] is -52.8% (active); in [2], -70.1% (active); in assay [3], -20.7% (active); in assay [4], -55.4% (active); in assay [5], -70.8% (active); in assay [6], -88.2% (active). The growth in assay [7] was -21.4% (active); in assay [8], -86% (active); in [9] it was -86.1% (active); in assay [10], -73.2% (active); in assay [11], 2.61% (active); in assay [12] it was -39.9% (active). Also, the growth in assay [13] is -17.3% (active); in assay [14], -88.6% (active); in [15], -72.4% (active); in [16], -53.3% (active); in assay [17], -94.4% (active); in [18], -55.4% (active). In addition, the growth in [19] is -65.3% (active); in assay [20] it was -34.7% (active).

As to `COc1cc2nc(Nc3cccc(C(=O)O)c3)nc(N)c2cc1OC`, the growth in assay [1] was 128%; in assay [2], 91.4%; in assay [3], 126%; in assay [4] it was -37.3% (active); in assay [5], 108%; in assay [6], 87.4%. For the same molecule, the growth in assay [7] was 104%; in [8] it was -9.99% (active); in assay [9] it was 111%; in [10] it was 102%; in assay [11], 108%; in assay [12] it was 111%. The growth in [13] was 86.8%; in assay [14], 106%; in assay [15] it was 95.3%; in assay [16] it was 96.4%; in assay [17], 97%; in [18], 97.5%. The growth is -45.1% (active) in [19] and 102% in assay [20].

Turning to `CSCCCNC(=O)c1ccc2c(c1)/C(=C/c1[nH]c(C)cc1C)C(=O)N2`, the growth in assay [1] is 28.6%; in assay [2], 41.8%; in assay [3], 50.4%; in [4], 35.5%; in assay [5], 30.8%; in [6], 41%. The growth in assay [7] is 29.2%; in [8] it was 6.49% (active); in [9] it was 31.5%; in assay [10], 27.9%; in [11], 49.1%; in assay [12] it was -9.58% (active). For the same molecule, the growth in assay [13] is 20.9%; in assay [14], -31% (active); in [15], 31.6%; in assay [16], 29.2%; in assay [17], 13.2%; in assay [18] it was 48.9%. Besides, the results for the growth in assay [19] and in [20] were 8.79% (active) and 22.5%, respectively.

On to `COc1ccc2c(c1)O/C(=C\c1ccc([N+](=O)[O-])o1)C2=O`, for which the growth in assay [1] is -3.07% (active); in assay [2], 22.3%; in [3], 41.5%; in [4], -12.4% (active); in [5], -20.9% (active); in assay [6], -63% (active). Moreover, the growth was -10.9% (active) in [7]; -27.3% (active) in [8]; -79.4% (active) in [9]; -11.1% (active) in assay [10]; 2.05% (active) in assay [11]; -37.1% (active) in assay [12]. Further, the growth was 8.07% (active) in assay [13]; -74% (active) in assay [14]; -5.87% (active) in assay [15]; 9.85% (active) in [16]; -43.2% (active) in [17]; -13.1% (active) in [18]. Also, the values for the growth in [19] and in assay [20] were -15.5% (active) and 2.39% (active), respectively.

Take `Cc1cc(Cc2cc(C)c(O)c(C)c2)cc(C)c1O`: the growth in [1] is 74.1%; in [2], 96.6%; in assay [3], 68.2%; in assay [4] it was 49.8%; in [5] it was 29.1%; in [6] it was 28.5%. The growth was 36.8% in [7]; 56.2% in assay [8]; 104% in assay [9]; 78.3% in [10]; 13.2% in [11]; 46.5% in [12]. The growth in assay [13] was 59.6%; in [14], 58.1%; in [15], 64.1%; in assay [16], 42.6%; in assay [17], 37.2%; in assay [18] it was 51.5%. In addition, the growth in [19] was 29.9%; in assay [20] it was 38.2%.

Regarding `O=C1/C(=C\c2ccccc2)CN(C(=O)c2ccccc2F)C/C1=C\c1ccccc1`, the growth in assay [1] was 33.8%; in assay [2] it was 27.9%; in assay [3] it was 74.6%; in assay [4], 17.9%; in assay [5] it was 51.6%; in assay [6], -3.31% (active). The growth in assay [7] is 53.3%; in [8], -40.8% (active); in [9], 14.6%; in [10] it was 7.15% (active); in assay [11], 0.045% (active); in assay [12] it was -34.5% (active). The growth in assay [13] was 12.7%; in [14], -78.2% (active); in assay [15], 16.9%; in [16], 6.51% (active); in [17] it was 40.5%; in assay [18], -10.1% (active). For the same molecule, the growth in assay [19] is -59.5% (active); in assay [20], -28.5% (active).

For the molecule `Clc1cc2c(c(CSc3nc4ccccc4n4cccc34)c1)OCOC2`, the growth in assay [1] is 77.9%; in assay [2], 134%; in assay [3], 83.2%; in assay [4], 88.2%; in assay [5], 66.6%; in assay [6], 59.8%. Moreover, the growth is 29.9% in [7]; 93.4% in [8]; 84.1% in assay [9]; 106% in assay [10]; 74.4% in [11]; 88.2% in assay [12]. Also, the growth was 65.8% in [13]; 34.2% in [14]; 85.4% in [15]; 79.5% in [16]; 67.2% in assay [17]; 61.3% in assay [18]. In addition, the growth in assay [19] is 87.5%; in assay [20] it was 71.4%.
